Measurements as given in PubChem BioAssay AID588466 (NMMLSC, 2011).
Values joined by “and” are separate entries in the source; they are usually repeats but may differ in a detail not shown here. Identical values can stand only once. Among all 2,100 compounds or so, about 30 (1%) were called active.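 How the source made its calls: active means compounds whose mean binding response over two repeats is below 75% of the DMSO control; inactive means the rest.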 Not all results are given here.

biological target: Desmoglein-3 (Homo sapiens) (UniProt P32926); test: blockers of pemphigus antibody–desmoglein-3 interaction – biochemical, cherry pick 1, bead-based, flow cytometry, confirmation (AID 588466); conditions: Protein G beads with DSG3, scFv-GFP binding, at 10 µM, hits give low values;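 further: 100% = 2% DMSO vehicle and 0% = excess soluble DSG3 blocking control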
Sequence (P32926 whole entry, looked up): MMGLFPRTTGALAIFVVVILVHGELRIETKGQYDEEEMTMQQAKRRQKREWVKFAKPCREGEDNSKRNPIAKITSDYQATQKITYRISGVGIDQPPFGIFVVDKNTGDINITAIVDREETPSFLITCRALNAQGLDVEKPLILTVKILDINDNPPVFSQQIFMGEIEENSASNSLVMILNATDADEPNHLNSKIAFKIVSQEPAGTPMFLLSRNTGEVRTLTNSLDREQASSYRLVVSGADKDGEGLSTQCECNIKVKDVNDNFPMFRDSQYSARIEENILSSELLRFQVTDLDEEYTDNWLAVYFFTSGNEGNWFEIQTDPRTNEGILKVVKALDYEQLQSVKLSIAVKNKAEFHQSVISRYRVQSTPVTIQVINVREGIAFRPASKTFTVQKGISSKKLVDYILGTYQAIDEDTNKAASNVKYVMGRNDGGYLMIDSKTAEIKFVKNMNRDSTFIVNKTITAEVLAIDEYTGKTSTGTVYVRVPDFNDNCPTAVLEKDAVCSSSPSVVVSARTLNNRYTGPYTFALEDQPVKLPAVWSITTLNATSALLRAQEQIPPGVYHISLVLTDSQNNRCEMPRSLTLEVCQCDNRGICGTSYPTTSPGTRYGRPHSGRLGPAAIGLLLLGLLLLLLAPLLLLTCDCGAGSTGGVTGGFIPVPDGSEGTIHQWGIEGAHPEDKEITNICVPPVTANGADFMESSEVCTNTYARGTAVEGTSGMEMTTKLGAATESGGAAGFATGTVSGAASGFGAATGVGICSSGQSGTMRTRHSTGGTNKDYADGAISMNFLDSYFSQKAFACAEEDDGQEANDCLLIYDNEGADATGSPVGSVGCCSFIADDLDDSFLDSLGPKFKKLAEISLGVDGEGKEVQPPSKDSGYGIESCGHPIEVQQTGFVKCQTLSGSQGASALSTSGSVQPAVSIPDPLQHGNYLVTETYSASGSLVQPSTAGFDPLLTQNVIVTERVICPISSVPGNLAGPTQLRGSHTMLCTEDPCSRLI

Binding response (% of DMSO), inactive:
Cc1ccc(NC(=O)Nc2ccc3c(c2)OCO3)nc1 101%
CC(=O)Nc1ccc(C(=O)OCC(=O)c2ccc(S(=O)(=O)N3CCCCC3)cc2)cc1 110%
CSc1nc2ccc(NC(=O)c3cccs3)cc2s1 102%
COc1ccc(-c2ccc(-c3nc4c(c(=O)[nH]c(=O)n4Cc4ccccc4)n3C)o2)c([N+](=O)[O-])c1 87.1%
CN1CCN(Cc2nc3ccccc3c(=O)n2Cc2nc(-c3ccc([N+](=O)[O-])cc3)cs2)CC1 103%
CCOC(=O)c1nn(-c2ccccc2)c(=O)c2c(NC(C)=O)scc12 111%
N#Cc1c(-c2ccc(F)cc2)cc(-c2ccccc2)nc1SCC(=O)NCC(=O)O 99.8%
COc1ccc(CCN2CC(C(=O)OCC(=O)NC(Cc3ccccc3)C(C)=O)CC2=O)cc1OC (centres undefined) 102%
CCCCN(CCCC)C(=O)c1cc(Cl)ccc1[N+](=O)[O-] 98.8%
CC(C)c1ccccc1NS(=O)(=O)N(C)C 99.3%
CCOC(=O)CSc1nnc(-c2ccccc2NC(=O)c2ccccc2)o1 95%
Cc1ccc(NC(=O)COc2ccc3c(c2)OCO3)c(Cl)c1 98.1%
Cc1ccc(Cn2cnc3c(nnn3Cc3ccc(Cl)cc3)c2=O)cc1 90% and 97.5%
CN(c1ccccc1)S(=O)(=O)c1cccc(NC(=O)C2=NNC(=O)CC2)c1 98.4%
COc1ccc(S(=O)(=O)N2CCN(CC(=O)Nc3cc(Cl)ccc3Cl)CC2)cc1 95%
COc1ccccc1-c1cc(N)n(S(=O)(=O)c2ccc(F)c(C)c2)n1 100%
COc1ccc(C(=O)COc2ccc3ccc(=O)oc3c2)c(OC)c1 104%
C=CCN1C2CCCC1CC(NC(=O)Nc1cccc(C(C)=O)c1)C2 (centres undefined) 104%
COc1ccc(-c2csc(NC(=O)c3cc(C)on3)c2C#N)cc1OC 97.8%
CC1=C(C(N)=O)C(c2cccnc2)n2nc(SCc3ccccc3Cl)nc2N1 (centres undefined) 103%
COc1ccc(NC(=O)CCCC(=O)c2ccccc2)cc1 103%
COc1ccc(CCn2nnnc2C(C(C)C)N2CCN(c3ncccn3)CC2)cc1OC (centres undefined) 96.4%
COc1ccc(-n2ccc(=O)c(C(=O)Nc3ccc(S(=O)(=O)Nc4nccs4)cc3)n2)cc1 99.6%
COc1cc(CN2CCC(n3nccc3NC(=O)C3CC3)CC2)cc(OC)c1 104%
CCCOC(=O)CSc1nc(N)c(C#N)c(CC)c1C#N 108%
COc1ccc(CC(=O)OCC(=O)NCc2ccc3c(c2)OCO3)cc1OC 99.5%
CCCCSc1nnc(-c2ccc(NC(=O)CCc3ccccc3)cc2)n1C 104%
COC(=O)c1oc2ccc(Cl)cc2c1NC(C)=O 100%
COc1ccc2cc(C(=O)COC(=O)COc3ccc4c(C)cc(=O)oc4c3)ccc2c1 91.2%
CSCCC(NC(=O)C1CCC(C)CC1)C(=O)OCC(=O)c1ccc(Cl)cc1 (centres undefined) 107%
COc1ccc(CCNC(=O)COc2cccc(-n3cnnn3)c2)cc1 108%
Cc1c(C(=O)N2CCN(c3ccc(F)cc3)CC2)sc2nc(-c3ccccc3)cn12 101%
COc1ccccc1CN(C)C[C@@H]1OCc2cnnn2CCCC(=O)N([C@@H](C)CO)C[C@H]1C 96.2%
FC(F)(F)c1cc(-c2ccco2)nc(NCCc2ccccc2)n1 106%
COc1ccc(NC(=O)Cn2nnc(C(=O)NCc3ccccc3)c2N)cc1Cl 76.4%
COCC(C)n1c(C)cc(C(=O)COC(=O)c2nn(C)c(=O)c3ccccc23)c1C (centres undefined) 98.2%
CCOc1ccc(C(=O)Nc2cccc3cccnc23)cc1 93%
O=C(Oc1cccc(C(=S)N2CCOCC2)c1)c1ccccc1 94.4%
COc1ccc(NC(=O)CSc2nnc(Cc3ccc(C)cc3)c(=O)n2N)cc1 92.4%
COc1cccc(-c2nc(NCc3ccco3)c3ccccc3n2)c1O 89.5%
Clc1ccc(-[n+]2c(-c3cccc(Br)c3)[nH]c3nc4ccccc4nc32)cc1 90.4%
CCc1nnc(NC(=O)CCN(c2ccc(C)cc2)S(=O)(=O)c2ccccc2)s1 103%
CCOc1ccc2nc(NC(=O)c3ccc(S(=O)(=O)N4CCOCC4)cc3)sc2c1 77.7%
CC(=O)Nc1ccc(S(=O)(=O)NCc2ccc3c(c2)cc(C)n3C)cc1 99.3%
